The full ranking holds about 25,000 sequences; the median of “ln(normalized median fluorescence intensity)” is about 9.7, and the highest 2% start at about 11. The full list was thinned out, with the highest values kept by preference.
tested on: PfAP2-HC AP2 domain (GST-tagged); experiment: gcPBM binding intensity (ln(normalized median fluorescence intensity)); higher = stronger DNA binding
Procedure, shortened: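 Binding intensity is the highest Masliner-normalised natural-log median intensity over replicate spots in either probe orientation. To obtain it, GST-tagged P. falciparum DNA-binding domains made in E. coli were incubated for 1 h on an Agilent 4 × 180k array of primer-extended double-stranded 36-bp intergenic genomic probes plus negative controls. Detection used Alexa488 anti-GST antibody with scanning at 488 nm.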

Sequence	gcPBM binding intensity (ln)
AACGTCTTTTTTTTTTTTTTTCTTTTTTTTTTTATT [CACACA_negctrl_site303]	9.86
ATAAAAAAAAGACACACACACATATATATATATATA [CACACA_site3073]	10.3
CAAAATATATATACCACACACACATACCTCTATTTG [CACACA_site1853]	10.4
CGCGCACCCAGACACACACACACACCGATATATATA [CACACA_site8687]	10.9
AAACCGTGGGAGCACACACACACACGCGCACATATA [CACACA_site6288]	10.5
AATTTTTTATTAAACACACAAACATATATATATATA [CACACA_site1937]	9.66
AATGGAAAAATAGGCACACACACATATATACATATA [CACACA_site1298]	10.6
ATCAAATAGAGACACACACACCTAAACATAAAAGAA [CACACA_site7321]	10.6
TCTTTTTAAATATATACACACCGTGTCTACAGATAC [CACACA_site5784]	9.88
TTGTTATAGAAGCATTCACACACACCCATACATACA [CACACA_site8414]	10.8
TATATATATATATACACACACACACCCATATATATA [CACACA_site2538]	10.4
CTTATACATTATTAACGTACATGTTATATGAATAAC [XGTACX_site5752]	9.6
CACAGACACGGACACACACACACAAAAAAAAAAAGA [CACACA_site4436]	11.3
CTTATAATATTACGGGTGCTATAAATACATTATATT	9.72
AATATATAGCTAAAAACACACAAATATATACACATA [CACACA_site9203]	9.97
TTATGATGGTCTTTATAAGGGCACATTAAATTCGGC [TGCATGCA_negctrl_site166]	9.35
TTAAAAAATCACAACACACACACACGCAAAAAAAAA [CACACA_site6793]	10.8
TTTAATTCTTATATTTGTACAGATTCATAATTAAAT [XGTACX_site7465]	9.41
TATATGCTATAATATACACACATACCTATATTTATA [CACACA_site6383]	9.94
CACAGACACGGACACACACACACACCCAGACACATA [CACACA_site4357]	11.6
GAAAAACAAATATATTAACACACAAACATATAAACA [CACACA_site9315]	10.2
CACTAAAATAAACACACACACACACCGATATATATA [CACACA_site9379]	10.8
TTTTATCACATTATTGCACACACATAAAGAAAAAAA [CACACA_site8922]	9.98

Sequence	gcPBM binding intensity (ln)
TATATGTTAATTTTTTTTTTTTTTTTTTTTTTTATA [CACACA_negctrl_site62]	9.26
CATATATAACAATTCTCACACATAAAAAAAAAAAAT [CACACA_site4564]	9.76
TATAATAAATCAAATGCACACACACTAATAAAAAAA [CACACA_site7937]	11.3
TTATACTGTATAGTCGCACACAAAAATATAAAATAT [CACACA_site3869]	9.98
AAAAAAAAAAAAAGCACACACACATATGCGTATATA [CACACA_site953]	10.3
TTTTTTTTTTTTTTTGCACACACATTGAATTATTAT [CACACA_site198]	9.96
TATATGTTATATTTAACACACATATAAGGTACATAT [CACACA_site612]	9.83
TATATATAGAAACACACACACATATATATATATATA [CACACA_site773]	10.5
ATATAAATATTCCACACACACACAAAAAAAAAAAAA [CACACA_site7678]	11
TAACTTTTTTTTTTTTTTTTTTAACTTTTATGTAAT [GTGCAC_negctrl_site156]	9.45
GTGTAATTTATTGTGTTGCACTTTTTTTTTTTTTTT [GTGCAC_site9644]	9.84
TGAAATACGAATTATTGTACTTATGTGTAAGATGGC [XGTACX_site4472]	9.71
AAAAAAAACAGACACACACACATTCAATATAAAACA [CACACA_site41]	11.3
ATATAATATATATATAAACACACAAAAAAAATTATA [CACACA_site8434]	9.97
TTAATAACAAAATAAACACACATATATAAATACACA [CACACA_site6849]	10.5
GTAGACTGAAACCACACACACATATATAAATATATT [CACACA_site6433]	10.4
AATACATACGGACACACACACACATATATATATATA [CACACA_site5884]	11.6
AATTTCTACTATTGTATGCACTTTCATACATACATA [GTGCAC_site9924]	9.92
AAAAAAAAAAAAAACACACACACACGCATACACATA [CACACA_site7364]	10.7
AAAAGGAACAGACACACACACATATATAAATATGTA [CACACA_site7656]	10.5
GAGATAAAATAAAACACACACATATATTTATATAAC [CACACA_site7098]	10.9
TTTATTAGTAATTATACACACATATAAAATGAATAA [CACACA_site6754]	9.67
TATATATATAAAAAAAGTACGTATTTAATAAAAATA [XGTACX_site4992]	9.88

Sequence	gcPBM binding intensity (ln)
CACAGACACCCATACACACACATACCCATATATATA [CACACA_site5023]	10.3
TTAATGTACAGACACCCACACACAAACAAATATATA [CACACA_site8888]	10.2
TGCTATTTTTTCCTTTTTTTGTATCACAATCATATA [CACACA_negctrl_site1576]	9.74
TAGAATAATCCTTACACACACACACCCACGAATAAA [CACACA_site483]	10.5
CACATACACATACAAACACACATTATATATATATAT [CACACA_site8460]	10.4
AATATAAAAATGCACACACACAAAAAAAAAAAAAAA [CACACA_site6546]	10.9
GACACAAAAAAATAATAATAATAATAATAATAAATA [XGTACX_negctrl_site145]	9.75
TATAATTTAACGACATGTACATATAAAAAAATATTT [XGTACX_site2395]	9.75
AATATAAAAATGTTTACACACACACGGAAATATATT [CACACA_site7226]	10.3
TATTTGTAAAAATTGTGTACTTAGAAAATTCCAAAA [XGTACX_site6007]	9.22
ATAATACCCAAGCACACACACACACCGATATATATA [CACACA_site8344]	11.3
AGCAACCCCCTAGCTACACACATATAGATATAAATA [CACACA_site6577]	10.6
AAACTTGACGAACACACACACACATATATAAAAAAA [CACACA_site6494]	11.5
ATAATATGAAAACACACACACACACTAATAAAAAAA [CACACA_site8617]	11.5
ATATATGGGGCGCAGGAAAAGAGTTTTGGAAATAAA [CACACA_negctrl_site1265]	9.63
AAAAAAAAAAAACACACACACACATACCCATACATA [CACACA_site5575]	11.3
AATATTTAATTCAACACACATACATATTTATTAAAA [CACACA_site2342]	9.99
TAAGAAAAATATATATGTACACATATATATATATAT [XGTACX_site8542]	9.61
CAAAAAAAATTATACACACACACACCGATATATATA [CACACA_site4719]	11.1
AAAAATAAAGGATATACACACTAATTATATATATAT [CACACA_site5550]	9.91
TGGTATATACGACACACACACATATGTATAAATATA [CACACA_site6561]	10.9
AATGGCAAAATAGGCACACACACATATACAGATATA [CACACA_site4726]	10.6
AAAAAAAACACGCGCACACACACACCCACAGACACA [CACACA_site5253]	10.7

Sequence	gcPBM binding intensity (ln)
AAAATATATACACAAACATGCATATAATAAATAAAT [TGCATGCA_site711]	9.99
AGGATATATAAGTATACACACATATTTATATTTATA [CACACA_site6239]	9.75
TATTTAAAATAATGTGCAAAAGAATAAATAAATAAA [TGCATGCA_negctrl_site194]	9.74
AATAAATAAAAATTATGTACATATATAAAAAATACA [XGTACX_site8581]	9.82
ATAATATAACAATACGCACACGTATACAAAAAAAAA [CACACA_site5703]	9.99
TACATATACATATACACACACACACCCAAATAAATA [CACACA_site1344]	10.5
AAAAAAAAAAAAAACACACACACACGCATAAATATA [CACACA_site6217]	11.5
AACATAATTAAAAATTGTACAGAATTTCAATCGAAA [XGTACX_site7542]	9.62
CTATTTCATGGACACACACACACAAACAAACATATA [CACACA_site4696]	11.1
TCCTTATTACTTTTTTAAGTCGTAATGAAAGAAAAA [CACACA_negctrl_site1497]	9.15
ATAATTAACAAATACACACACACACGCCCACAAAAA [CACACA_site6389]	11.6
AATATTGTTCACAAGGTGCTTTTTATTCATACTAAT	9.8
TACCCACGTATATATATACACACTAATATACACCCA [CACACA_site9381]	9.88
TATAATAATACTTATTGTACGATTAGCTTAATTCGT [XGTACX_site15]	9.51
ATATTTGTATAAATTGCACACTTTATTTTTTTTAAG [CACACA_site1558]	9.61
ACAAATAAATATTCGCGTACTTATATAATATTACGA [XGTACX_site6428]	9.66
AAAAAATACATCAAAAGAAACATATATATATATATA [GTGCAC_negctrl_site719]	9.59
TAAAGGCAAACAAACACACACACATATATACATATA [CACACA_site2123]	11.1
CATTATAAGAAACACACACACATATATATATATATA [CACACA_site1051]	10.1
TAAAGGCAAACAAACACACACACATATATACCTATA [CACACA_site7078]	10.6

— the supplement of paper PMC11417369
